Assay results as given in PubChem BioAssay AID504462 (Sanford-Burnham Center for Chemical Genomics, 2011).
Where “and” joins values, the source holds several entries; their conditions need not be identical. Equal entries are not always repeated. Out of some 340,000 compounds screened, about 1,700 (0.5%) were called active. This excerpt belongs to a sample that is enriched for actives. Unmarked numbers belong to inactive results. Cut-off read from the data, not from the text of the source: active = inhibition above about 40%; inactive = the rest.

Biological target: Cysteine protease ATG4B (Homo sapiens) (UniProt Q9Y4P1)
Sequence (Q9Y4P1 whole entry, looked up): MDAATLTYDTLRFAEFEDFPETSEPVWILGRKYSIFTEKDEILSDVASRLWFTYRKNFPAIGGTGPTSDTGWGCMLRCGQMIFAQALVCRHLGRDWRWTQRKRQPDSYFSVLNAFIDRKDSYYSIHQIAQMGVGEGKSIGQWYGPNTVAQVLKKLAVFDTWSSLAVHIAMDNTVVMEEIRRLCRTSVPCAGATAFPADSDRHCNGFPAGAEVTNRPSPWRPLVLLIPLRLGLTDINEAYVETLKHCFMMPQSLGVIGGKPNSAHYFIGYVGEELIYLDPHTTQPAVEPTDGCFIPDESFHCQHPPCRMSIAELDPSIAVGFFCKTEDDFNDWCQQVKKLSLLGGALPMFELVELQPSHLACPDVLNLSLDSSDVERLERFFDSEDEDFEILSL
Test: ATG4B protease inhibitors, primary screen, biochemical, fluorescence, uHTS (AID 504462)
Details: ATG4B cleavage of LC3-PLA2, NBD-HPC fluorescence, 1 h; at 8.33 µM; stronger effect = higher value

Row | SMILES | inhibition
1 | CNS(=O)(=O)c1cccc(C(=O)NC2CCCc3ccccc32)c1 (centres undefined) | 5.31%
2 | O=C(NCCS(=O)(=O)N1CCN(c2ccccc2F)CC1)c1ccc(Br)o1 | -9.9%
3 | CSc1nc(-c2ccco2)nn1C(=O)c1ccccc1Cl | 0.74%
4 | Cn1cc[n+](C)c1COc1ccc(C=O)cc1 | 6.27%
5 | CCCc1nc2sc3c(c2c(=O)n1NC(=O)CCCl)CCCC3 | 10.3%
6 | COc1ccccc1C1=Nc2cccc3cccc(c23)N1 | 12.2%
7 | Cc1cc(C)n(-c2nnc(C)n2NC(=O)c2cccc(Cl)c2)n1 | -11.2%
8 | Cc1ccc(C2=N/C(=C\c3ccc(OS(=O)(=O)c4ccc(C)cc4)cc3)C(=O)O2)cc1 | -3.55%
9 | COc1ccc(NC(=O)CC2SC(N3CCCCC3)=NC2=O)cc1OC (centres undefined) | -1.9%
10 | COc1ccc(N(CC(=O)Nc2ccc(C)cc2C)S(=O)(=O)c2ccccc2[N+](=O)[O-])c(OC)c1 | -12.7%
11 | CC1O[C@H](OC2C(COC3OC(CO)C(O)[C@H](O)C3O)OC(OC3CC[C@]4(C)C(CC[C@@]5(C)[C@@H]4C=C[C@]46OC[C@@]7(CCC(C)(C)C[C@H]74)C(O)C[C@@]56C)C3(C)C)C(O)C2O)C(O)C(O)C1O (some centres undefined) | -8.64%
12 | Cc1cccc(C(=O)N2CCc3c([nH]c4ccccc34)C2CC(C)C)n1 (centres undefined) | -9.03%
13 | Cc1c([N+](=O)[O-])c(N)nn1C | -3.74%
14 | C/C=N/NC(=O)CCCC(=O)N/N=C/C | -3.09%
15 | CCN1C(=O)/C(=C\N2CCN(c3cccc(Cl)c3)CC2)SC1=S | 1.01%
16 | CCNC(=S)Nc1cccc(Cl)c1C | -7.76%
17 | CCCc1[nH]nc2c1C(c1ccc(Br)s1)C(C#N)=C(N)O2 (centres undefined) | -2.42%
18 | O=C(c1ccc(Cl)c([N+](=O)[O-])c1)N1CCN(c2ccccc2)CC1 | -2.12%
19 | CCOCC(=O)Nc1ncc(S(=O)(=O)c2ccc([N+](=O)[O-])cc2)s1 | -0.99%
20 | Cc1cc([N+](=O)[O-])nn1CCCC(=O)Nc1cccnc1Cl | -6.6%
21 | COc1nc(NC2CCCCC2)nc(N2CCCCCC2)n1 | 15.7%
22 | O=C(CSc1ncn[nH]1)Nc1nc(-c2cccc([N+](=O)[O-])c2)cs1 | -6.82%
23 | Cc1ccc(C(=O)OC2=CC(=O)CC(C)(C)C2)cc1 | -11.7%

Row | SMILES | inhibition
24 | CC1=C/C(=N\OS(=O)(=O)c2ccccc2)C=CC1=O | -2.58%
25 | O=C(Nc1cccc(Cl)c1N1CCOCC1)c1cccnc1 | -5.52%
26 | CCc1ccc(/C=C2\SC(N3CCOCC3)=NC2=O)cc1 | -5.05%
27 | CC(C)Cc1ccc(C(C)C(=N)N)cc1 (centres undefined) | 8.66%
28 | CCOc1ccc(CCNC(=O)COC(=O)CCS(=O)(=O)c2ccc(C)cc2)cc1OCC | -3.02%
29 | Cc1ccc(C(=O)C[n+]2cc(-c3ccccc3)n3c2CCCCC3)cc1 | 10.8% and 3.23%
30 | Nc1c(Cl)cc(S(N)(=O)=O)cc1S(N)(=O)=O | 3.68%
31 | Cc1cccc(C)c1N1CCN(S(=O)(=O)N2CCCCC2)CC1 | 54.5% (active)
32 | S=C(Nc1ccccc1)Nc1ccc2ccccc2c1 | -5.73%
33 | CN(CC(=O)Nc1cccc(F)c1)C(=O)C1CC(=O)N(CCc2ccccc2)C1 (centres undefined) | -5.48%
34 | Nc1c(N(CCCO)C(=O)C2CCCC2)c(=O)[nH]c(=O)n1Cc1ccccc1 | 2.96%
35 | O=C1CN(C(=O)COc2c(Cl)cccc2Cl)c2ccccc2N1 | -0.21%
36 | O=c1c2sccc2nc(SCc2cc(=O)n3ccccc3n2)n1-c1ccc(Br)cc1 | 47.5% (active)
37 | CCCN(CCC)CCCNC(=O)CNC(=O)c1nn(-c2ccc(OC)cc2)c(=O)c2ccccc12 | 7.71%
38 | O=C1Nc2cc(Cl)c(Cl)cc2N(O)N1c1cc(Cl)cc(Cl)c1 | 42.3% (active)
39 | COc1cccc(CNc2nc(C(F)(F)F)nc3ccccc23)c1 | 49% (active)
40 | O=C(COC(=O)c1cc(=O)[nH]c2ccccc12)Nc1nc(-c2cccc(Br)c2)cs1 | -32.4%
41 | COc1ccc(/C=C2/CCCc3ccccc3C2=O)cc1 | 42.3% (active)
42 | Cc1ccc(NC(=O)CC2S/C(=N/N=C3\CCCc4ccccc43)NC2=O)cc1 (centres undefined) | 41.3% (active)
43 | Cc1ccc(N2CC(C(=O)NCCS(=O)(=O)N3CCN(c4ccccc4)CC3)CC2=O)cc1 (centres undefined) | -5.93%
44 | Cc1ccc(C(=O)Nc2c(C#N)c(C)c(C)n2Cc2ccccc2)cc1 | 15.5%
45 | NC(=O)c1ccc(Nc2ccc3c(c2)CCC3)c([N+](=O)[O-])c1 | 29.8%
46 | O=C1Nc2cc(Cl)c(Cl)cc2N(O)N1c1ccccc1Cl | 0.16%

Row | SMILES | inhibition
47 | CCC[C@@H]1C[C@@]1(CCC)[C@@H](NC(=O)c1ccccc1)c1ccc(C(=O)OC)cc1 | -5.7%
48 | COc1cccc(Cn2cc(/C=N/NC(=O)c3cc(O)cc(O)c3)c3ccccc32)c1 | 47.7% (active)
49 | COC(=O)N/N=C/c1cn(CCCOc2ccc(C)cc2)c2ccccc12 | 40.3% (active)
50 | CN1CCN(Cc2nc3cc(NC(=O)COc4ccc([N+](=O)[O-])cc4)ccc3n2C)CC1 | -4.73%
51 | CC1=C/C(=N\S(=O)(=O)c2ccccc2)C(C(C)C)=CC1=O | 66% (active)
52 | Cc1cccc(NC(=S)Nc2ccc(Cl)c(Cl)c2)c1 | 41.4% (active)
53 | O=C(Nc1cccc2c1CCCC2)c1ccc(F)cc1 | 9.34%
54 | CCN(CC)S(=O)(=O)c1ccc(N(C)Cc2ccc(C(F)(F)F)cc2)nc1 | -7.77%
55 | CC1CCCC(NC(=O)c2cc(-c3ccncc3)nc3ccccc23)C1C (centres undefined) | -8.76%
56 | Cc1cc(NC(=O)c2ccco2)c(=O)n(Cc2c(F)cccc2Cl)c1 | 4.88%
57 | CC1CCN(CC(=O)c2c[nH]c3ccccc23)CC1 | -5.44%
58 | CCCCn1c(N)c(N(CC)C(=O)c2ccccc2C(F)(F)F)c(=O)[nH]c1=O | 1.66%
59 | O=C(COc1ccc(S(=O)(=O)NCc2ccccc2)cc1)N1CCOCC1 | 0.8%
60 | Cc1cc(SCc2c(F)cccc2Cl)nc(=O)[nH]1 | -6.36%
61 | Cc1ccc(Nc2cc(=O)n(C3CCCCC3)c(=O)[nH]2)cc1C | 49.4% (active)
62 | CCOc1cc(/C=C2\SC(N3CCCCC3)=NC2=O)ccc1O | -6.5%
63 | CC(C)(C)c1ccc(C(=O)NCc2ccco2)cc1 | -10.7%
64 | Cc1cc(N(C)C)cc(C)[n+]1[O-] | 1%
65 | COc1ccccc1CNC(=O)COC(=O)c1cccs1 | 0.37%
66 | Cc1ccc(-c2nnn(CC(=O)N(CCO)C(C(=O)NC(C)(C)C)c3ccncc3)n2)cc1 (centres undefined) | 3.82%
67 | O=C(CCn1nnc2ccccc2c1=O)N[C@@H](Cc1c[nH]c2ccccc12)C(=O)O | 0.19%
68 | O=S1(=O)CCC(NC(=S)SCc2ccccc2Br)C1 (centres undefined) | -4.75%
69 | CC(=O)c1ccc(S(=O)(=O)NCc2nnnn2-c2ccccc2)cc1 | -3.36%

Row | SMILES | inhibition
70 | CN(C)S(=O)(=O)c1ccc(N/C=C(\[N+](=O)[O-])S(=O)(=O)c2ccccc2)cc1 | 0.88%
71 | COc1ccc(C(CNCC(=O)Nc2ccccc2F)N(C)C)cc1 (centres undefined) | 9.81%
72 | O=C(c1noc2c1CCCC2)N1CCc2ccccc2C1 | 0.28%
73 | O=C(Nc1cccn(Cc2ccccc2Cl)c1=O)NC1CCCCC1 | -3.28%
74 | Cc1ccc(Nc2ccc(C(N)=O)cc2[N+](=O)[O-])cc1 | 66.7% (active)
75 | Cc1nn(-c2ccccc2)c(C)c1/C=N/NC(=O)CSc1nc2ccccc2c(=O)n1-c1ccccc1 | 45.1% (active)
76 | Cc1cccc(N2CCN(C(c3ccc(N(C)C)cc3)c3nnnn3C(C)(C)C)CC2)c1C (centres undefined) | -1.38%
77 | Cc1cccc(OCCC(=O)OCc2csc(CC(=O)Nc3ccccc3C)n2)c1 | -6.31%
78 | CC(C)CCNC(=O)Cn1c(=O)oc2cc(S(=O)(=O)N3CC(C)CC(C)C3)ccc21 (centres undefined) | -3.27%
79 | CN(C)C(=O)c1ccc(NC(=O)COC(=O)c2cc3c(s2)CCCCC3)cc1 | -5.46%
80 | CC(C)c1ccc2c(c1)c(SC(C)(C)C)c(CC(C)(C)C(=O)O)n2Cc1ccc(Cl)cc1 | 56.2% (active)
81 | O=C(NCCCc1ccccc1)C(=O)c1c[nH]c2ccccc12 | 0.84%
82 | O=C(C(=O)N1CCc2ccccc2C1)c1c[nH]c2ccccc12 | 67% (active)
83 | CCc1ccccc1NC(=O)CCOc1ccccc1 | -0.7%
84 | C=CCOC(=O)c1ccccc1C(=O)OCC=C | -32.7%
85 | CCOCCCn1c(SCC(=O)Nc2cc(OC)ccc2OC)nc2ccccc2c1=O | 4.76%
86 | Cc1nc(SCC(=O)N2CC(=O)Nc3ccccc32)c2c(C)c(C)sc2n1 | 26.7%
87 | O=C(COC(=O)c1ccc2c(c1)OCCO2)NCc1ccccc1Cl | 22.8%
88 | O=C(c1ccc(OC2CCN(C(=O)c3cccnc3)CC2)cc1)N1CCCCCC1 | 19.9%
89 | Cc1ccc(-c2cc(C(=O)N3CCc4ccccc4C3)no2)cc1 | 40% (active)
